This is an account of results in article PMC8384837, “Expanding the binding specificity for RNA recognition by a PUF domain”.

Assay in all cases: yeast three-hybrid, YBZ-1, SC-Leu-His + 0.5 mM 3-AT, 4 days
Holding throughout (settings): tags: N-Gal4 AD-HA kept; label: inside an RPR1-promoter hybrid RNA with tandem MS2 sites; ssRNA

One assay has as its target PUM1 PUF domain R1-QRR (Homo sapiens, UniProt Q14671 828-1176, S863Q;Q867R). Summed up: (§1)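 The interaction score is the logarithmic change in variant frequency from input to selection. It uses log2, with a pseudocount of 1 for absent variants, and frequencies came from PCR-amplified, Illumina-sequenced repeat regions. The libraries were Pumilio-1 PUF domains randomized at the three base-contacting residues per repeat, co-expressed with matching RNA elements in strain YBZ-1 (LexA–MS2 coat fusion, HIS3 reporter). Plating lasted four days on SC-Leu (input) or SC-Leu-His + 0.5 mM 3-AT (selection).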

Another assay addresses PUM1 PUF domain R1-VKR (Homo sapiens, UniProt Q14671 828-1176, S863V;R864K;Q867R). Summed up: as §1
The target of another assay is PUM1 PUF domain R1-RKV (Homo sapiens, UniProt Q14671 828-1176, S863R;R864K;Q867V). An outline of the steps: as §1
In another assay the target is PUM1 PUF domain R3-EWV (Homo sapiens, UniProt Q14671 828-1176, C935E;R936W;Q939V). Summed up: as §1
A further assay addresses PUM1 PUF domain R3-GWP (Homo sapiens, UniProt Q14671 828-1176, C935G;R936W;Q939P). An outline of the steps: as §1
In another assay the target is PUM1 PUF domain R3-ARI (Homo sapiens, UniProt Q14671 828-1176, C935A;Q939I). An outline of the steps: as §1
The next assay deals with PUM1 PUF domain R8-RWF (Homo sapiens, UniProt Q14671 828-1176, N1122R;Y1123W;Q1126F). An outline of the steps: as §1
In the next assay the target is PUM1 PUF domain R1-QIR (Homo sapiens, UniProt Q14671 828-1176, S863Q;R864I;Q867R). An outline of the steps:
as §1

A further assay addresses T1, PUM1 PUF domain R6-TWG (Homo sapiens, UniProt Q14671 828-1176, N1043T;Y1044W;Q1047G).
T1 sequence: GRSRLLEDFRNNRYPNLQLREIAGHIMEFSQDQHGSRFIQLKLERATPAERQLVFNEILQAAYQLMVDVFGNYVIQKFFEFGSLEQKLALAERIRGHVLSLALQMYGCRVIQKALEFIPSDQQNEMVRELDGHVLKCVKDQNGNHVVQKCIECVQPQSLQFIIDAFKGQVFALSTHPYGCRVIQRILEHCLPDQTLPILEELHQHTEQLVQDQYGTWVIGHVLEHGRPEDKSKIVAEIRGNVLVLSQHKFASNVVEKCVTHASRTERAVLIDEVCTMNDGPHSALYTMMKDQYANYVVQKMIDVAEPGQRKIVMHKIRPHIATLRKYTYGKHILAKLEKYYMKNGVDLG
An outline of the steps: as §1

For another assay, the target named is PUM1 PUF domain R3-YCG (Homo sapiens, UniProt Q14671 828-1176, C935Y;R936C;Q939G). Summed up:
as §1

Take “GGCUAGAACUAGUGGAUCCCCCGGCGCCCGGCGGCUCGAGCCCGGGUAAGUGUAAAUUGUCUGCAUGCCGCCGGGCGCCAUGCCUGCAGGUCGACUCUAGAAAACAUG”: the binding signal with PUM1 PUF domain R1-QRR was 1.96 log2 enrichment (interaction score); with PUM1 PUF domain R1-VKR, 1.61 log2 enrichment (interaction score); in the assay with PUM1 PUF domain R1-RKV, 3.41 log2 enrichment (interaction score).

Turning to “GGCUAGAACUAGUGGAUCCCCCGGCGCCCGGCGGCUCGAGCCCGGGUAAGUGUAAUUAGUCUGCAUGCCGCCGGGCGCCAUGCCUGCAGGUCGACUCUAGAAAACAUG”, the figures for the binding signal with PUM1 PUF domain R3-EWV, with PUM1 PUF domain R3-GWP and with PUM1 PUF domain R3-ARI were 2.82 log2 enrichment (interaction score), 4.22 log2 enrichment (interaction score) and 2.15 log2 enrichment (interaction score), respectively.

Regarding “GGCUAGAACUAGUGGAUCCCCCGGCGCCCGGCGGCUCGAGCCCGGGUAAGCGUAAAUAGUCUGCAUGCCGCCGGGCGCCAUGCCUGCAGGUCGACUCUAGAAAACAUG”, the binding signal with PUM1 PUF domain R8-RWF is 5.22 log2 enrichment (interaction score).

Take “GGCUAGAACUAGUGGAUCCCCCGGCGCCCGGCGGCUCGAGCCCGGGUAAGUGUAAAUCGUCUGCAUGCCGCCGGGCGCCAUGCCUGCAGGUCGACUCUAGAAAACAUG”: the binding signal in the assay with PUM1 PUF domain R1-QRR was 5.33 log2 enrichment (interaction score); in the assay with PUM1 PUF domain R1-VKR it was 3.48 log2 enrichment (interaction score); with PUM1 PUF domain R1-QIR it was 3.53 log2 enrichment (interaction score).

With “GGCUAGAACUAGUGGAUCCCCCGGCGCCCGGCGGCUCGAGCCCGGGUAAGUGUAAAUAGUCUGCAUGCCGCCGGGCGCCAUGCCUGCAGGUCGACUCUAGAAAACAUG”, the binding signal is 6.69 log2 enrichment (interaction score) with PUM1 PUF domain R3-GWP, 4.45 log2 enrichment (interaction score) with PUM1 PUF domain R3-ARI and 3.96 log2 enrichment (interaction score) in the assay with PUM1 PUF domain R6-TWG.

With “GGCUAGAACUAGUGGAUCCCCCGGCGCCCGGCGGCUCGAGCCCGGGUAAGUGUAAGUAGUCUGCAUGCCGCCGGGCGCCAUGCCUGCAGGUCGACUCUAGAAAACAUG”, the binding signal was 2.9 log2 enrichment (interaction score) with PUM1 PUF domain R3-EWV, 4.58 log2 enrichment (interaction score) with PUM1 PUF domain R3-YCG and 5.41 log2 enrichment (interaction score) with PUM1 PUF domain R3-GWP.

With “GGCUAGAACUAGUGGAUCCCCCGGCGCCCGGCGGCUCGAGCCCGGGUAAGUGUAAAUGGUCUGCAUGCCGCCGGGCGCCAUGCCUGCAGGUCGACUCUAGAAAACAUG”, the binding signal in the assay with PUM1 PUF domain R1-VKR is 0.84 log2 enrichment (interaction score); in the assay with PUM1 PUF domain R1-RKV, 0.48 log2 enrichment (interaction score).
